For nine molecules, inhibition results are on record in ChEMBL document CHEMBL1961873, “Compounds: GSK PKIS; Assays: Nanosyn kinase panel” (2012).

Test [1] concerns the target Sphingosine kinase 1 (Homo sapiens) (UniProt Q9NYA1). Conditions: at 1 µM.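 Note: mean SPHK1 inhibition value reported from the GSK PKIS kinase panel screen.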
Test [2] concerns the target T1, Sphingosine kinase 2 (Homo sapiens) (UniProt Q9NRA0).
T1 sequence (whole entry): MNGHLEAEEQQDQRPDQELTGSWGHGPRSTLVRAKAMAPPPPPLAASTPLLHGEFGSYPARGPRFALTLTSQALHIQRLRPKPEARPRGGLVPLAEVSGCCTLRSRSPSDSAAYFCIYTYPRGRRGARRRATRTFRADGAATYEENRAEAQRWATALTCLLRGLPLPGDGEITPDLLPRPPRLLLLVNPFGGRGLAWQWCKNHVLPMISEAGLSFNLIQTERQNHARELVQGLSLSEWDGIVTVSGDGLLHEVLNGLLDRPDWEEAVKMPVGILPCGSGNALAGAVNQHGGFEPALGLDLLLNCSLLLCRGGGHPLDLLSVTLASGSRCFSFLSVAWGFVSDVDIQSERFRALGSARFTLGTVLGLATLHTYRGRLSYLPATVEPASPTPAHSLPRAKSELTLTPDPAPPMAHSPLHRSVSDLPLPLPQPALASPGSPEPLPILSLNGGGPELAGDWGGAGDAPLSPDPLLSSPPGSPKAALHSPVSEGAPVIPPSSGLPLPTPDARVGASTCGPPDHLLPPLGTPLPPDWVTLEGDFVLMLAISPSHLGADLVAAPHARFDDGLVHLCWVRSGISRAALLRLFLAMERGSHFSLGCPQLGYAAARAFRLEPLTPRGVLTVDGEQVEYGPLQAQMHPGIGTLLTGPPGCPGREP
Conditions: at 0.1 µM.

Test [3] addresses T1, Sphingosine kinase 2 (Homo sapiens). The conditions noted are these: at 1 µM.
Test [4] has as its target Casein kinase II subunit alpha (Homo sapiens) (UniProt P68400). The conditions noted are these: at 0.1 µM.
For test [5] the target is unchanged. The conditions noted are these: at 1 µM.
Test [6] has as its target T2, Inhibitor of nuclear factor kappa-B kinase subunit alpha (Homo sapiens) (UniProt O15111).
T2 sequence (whole entry): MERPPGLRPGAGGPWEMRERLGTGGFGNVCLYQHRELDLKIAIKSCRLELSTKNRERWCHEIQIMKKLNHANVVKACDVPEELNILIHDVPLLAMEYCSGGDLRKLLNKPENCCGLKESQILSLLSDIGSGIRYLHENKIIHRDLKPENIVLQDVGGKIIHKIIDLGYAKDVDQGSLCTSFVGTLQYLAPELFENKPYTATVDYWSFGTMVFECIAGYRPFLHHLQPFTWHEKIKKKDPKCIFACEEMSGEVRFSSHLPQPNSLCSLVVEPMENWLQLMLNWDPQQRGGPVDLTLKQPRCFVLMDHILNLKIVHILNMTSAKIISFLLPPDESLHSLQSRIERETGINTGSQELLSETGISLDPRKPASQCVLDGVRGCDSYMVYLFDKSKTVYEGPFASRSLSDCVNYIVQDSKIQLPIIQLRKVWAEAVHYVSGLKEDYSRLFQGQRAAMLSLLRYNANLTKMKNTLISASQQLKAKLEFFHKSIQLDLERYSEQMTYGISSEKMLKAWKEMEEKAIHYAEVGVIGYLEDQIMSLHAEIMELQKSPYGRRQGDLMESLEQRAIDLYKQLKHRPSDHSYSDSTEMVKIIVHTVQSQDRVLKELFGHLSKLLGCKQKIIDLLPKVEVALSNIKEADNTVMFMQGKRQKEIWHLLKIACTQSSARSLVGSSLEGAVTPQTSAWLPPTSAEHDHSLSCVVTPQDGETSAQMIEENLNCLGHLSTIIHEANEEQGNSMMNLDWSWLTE
Conditions: at 0.1 µM.

The target of test [7] is T2, Inhibitor of nuclear factor kappa-B kinase subunit alpha (Homo sapiens). The conditions noted are these: at 1 µM.
Test [8] addresses T3, Inhibitor of nuclear factor kappa-B kinase subunit beta (Homo sapiens) (UniProt O14920).
T3 sequence (whole entry): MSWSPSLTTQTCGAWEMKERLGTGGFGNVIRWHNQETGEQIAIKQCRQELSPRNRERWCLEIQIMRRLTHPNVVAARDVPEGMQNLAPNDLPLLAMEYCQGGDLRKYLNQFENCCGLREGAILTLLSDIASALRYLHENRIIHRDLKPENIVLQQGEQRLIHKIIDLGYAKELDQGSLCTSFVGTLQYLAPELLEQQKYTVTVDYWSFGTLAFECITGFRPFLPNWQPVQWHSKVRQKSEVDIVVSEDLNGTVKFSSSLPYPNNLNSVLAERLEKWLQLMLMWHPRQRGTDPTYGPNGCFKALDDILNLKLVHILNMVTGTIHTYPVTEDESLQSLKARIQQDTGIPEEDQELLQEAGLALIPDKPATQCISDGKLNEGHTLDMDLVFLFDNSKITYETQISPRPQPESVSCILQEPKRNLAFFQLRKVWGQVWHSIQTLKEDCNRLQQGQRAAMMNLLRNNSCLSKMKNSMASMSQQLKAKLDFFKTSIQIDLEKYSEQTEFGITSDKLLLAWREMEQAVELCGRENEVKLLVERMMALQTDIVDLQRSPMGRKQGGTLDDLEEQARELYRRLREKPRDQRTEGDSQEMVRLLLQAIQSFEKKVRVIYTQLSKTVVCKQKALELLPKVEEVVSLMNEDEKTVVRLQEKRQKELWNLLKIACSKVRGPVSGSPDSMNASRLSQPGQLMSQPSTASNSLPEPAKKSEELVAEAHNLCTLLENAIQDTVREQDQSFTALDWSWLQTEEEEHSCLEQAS
Conditions: at 0.1 µM.

In test [9] the target is T3, Inhibitor of nuclear factor kappa-B kinase subunit beta (Homo sapiens). Conditions: at 1 µM.
Test [10] has as its target T4, Inhibitor of nuclear factor kappa-B kinase subunit epsilon (Homo sapiens) (UniProt Q14164).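 Note: mean inhibition of IKKε reported, from the GSK PKIS dataset.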
T4 sequence (whole entry): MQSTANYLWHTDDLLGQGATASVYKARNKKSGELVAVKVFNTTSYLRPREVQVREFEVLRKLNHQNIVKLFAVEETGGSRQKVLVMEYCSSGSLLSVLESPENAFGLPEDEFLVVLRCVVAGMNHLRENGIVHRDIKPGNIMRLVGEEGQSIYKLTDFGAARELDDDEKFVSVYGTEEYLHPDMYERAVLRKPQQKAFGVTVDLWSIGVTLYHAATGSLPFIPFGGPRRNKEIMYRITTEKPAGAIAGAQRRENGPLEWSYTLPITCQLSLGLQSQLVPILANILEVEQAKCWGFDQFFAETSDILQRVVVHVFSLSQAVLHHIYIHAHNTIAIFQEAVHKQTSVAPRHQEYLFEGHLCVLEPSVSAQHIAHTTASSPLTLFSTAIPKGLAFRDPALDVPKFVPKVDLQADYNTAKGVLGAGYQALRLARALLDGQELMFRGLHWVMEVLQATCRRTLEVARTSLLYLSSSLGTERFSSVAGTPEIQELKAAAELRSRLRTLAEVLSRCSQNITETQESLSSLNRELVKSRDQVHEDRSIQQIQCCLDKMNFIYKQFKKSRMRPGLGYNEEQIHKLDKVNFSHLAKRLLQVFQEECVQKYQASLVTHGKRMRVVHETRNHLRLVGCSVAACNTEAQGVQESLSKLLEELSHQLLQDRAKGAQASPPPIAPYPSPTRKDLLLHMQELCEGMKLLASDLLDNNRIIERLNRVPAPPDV
The conditions noted are these: at 0.1 µM.

Each structure is given as a SMILES string.

Casein kinase II subunit alpha (Homo sapiens), sequence (P68400 whole entry, looked up): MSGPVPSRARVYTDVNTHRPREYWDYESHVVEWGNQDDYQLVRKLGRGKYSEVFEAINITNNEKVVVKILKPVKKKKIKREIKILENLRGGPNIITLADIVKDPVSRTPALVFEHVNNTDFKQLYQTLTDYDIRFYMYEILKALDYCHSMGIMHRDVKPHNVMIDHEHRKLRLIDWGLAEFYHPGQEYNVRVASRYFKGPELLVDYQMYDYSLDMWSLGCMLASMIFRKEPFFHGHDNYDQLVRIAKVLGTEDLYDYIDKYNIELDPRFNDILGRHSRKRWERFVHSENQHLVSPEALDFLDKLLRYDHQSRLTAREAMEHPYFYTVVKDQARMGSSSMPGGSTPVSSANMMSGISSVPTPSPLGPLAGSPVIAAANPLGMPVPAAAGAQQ
Sphingosine kinase 1 (Homo sapiens), sequence (Q9NYA1 whole entry): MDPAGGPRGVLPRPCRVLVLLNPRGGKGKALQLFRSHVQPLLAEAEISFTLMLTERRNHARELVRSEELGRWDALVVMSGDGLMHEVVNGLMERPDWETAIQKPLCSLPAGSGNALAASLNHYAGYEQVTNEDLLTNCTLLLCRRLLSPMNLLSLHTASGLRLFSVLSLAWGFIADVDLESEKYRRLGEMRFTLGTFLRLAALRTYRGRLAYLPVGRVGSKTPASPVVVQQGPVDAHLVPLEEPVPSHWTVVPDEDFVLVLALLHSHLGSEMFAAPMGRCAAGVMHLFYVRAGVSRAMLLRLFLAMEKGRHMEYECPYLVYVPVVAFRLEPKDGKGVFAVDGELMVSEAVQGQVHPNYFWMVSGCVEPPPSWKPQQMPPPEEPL

On to `CS(=O)(=O)Nc1cccc(-c2ccc3c(NC(=O)C4CC4)n[nH]c3c2)c1`, for which the inhibition in test [1] was -0.74%; in [2] it was 1%; in [3], 0.16%; in test [4], -2.9%; in test [5], -3.51%; in test [6] it was -2.77%. The inhibition was -6.36% in test [7], 8.91% in test [8], 3.62% in test [9] and 2.67% in test [10].

`COC(=O)c1ccc2c(c1)C(=Cc1cc(Br)c(O)c(Br)c1)C(=O)N2`: the inhibition in [1] was -3.43%; in test [2], -0.52%; in test [3], -0.45%; in [4] it was 14.7%; in [5], 47%; in [6], 5.93%. In addition, the inhibition in [7] was 3%; in test [8], 6.94%; in test [9], 8.75%; in test [10] it was 7.2%.

In the case of `COc1cc2ncnc(Nc3ccc4c(cnn4Cc4ccccc4)c3)c2cc1OC`, the inhibition is 2.19% in test [1]; 0.07% in [2]; 0.14% in test [3]; -5.08% in test [4]; 4.31% in test [5]; 2.23% in test [6]. Also, the inhibition in test [7] came out at 8.23%; in test [8], 3.63%; in test [9] it was 3.81%; in test [10] it was 2.69%.

For `N#Cc1cccc(Nc2nccc(-c3cnn4ncccc34)n2)c1`, the inhibition in test [1] is -1.39%; in test [2] it was 0%; in [3], -6.48%; in test [4], 20.4%; in test [5] it was 63.9%; in test [6], 9.53%. Further, the inhibition came out at 31% in test [7], 7.83% in [8], 20.5% in [9] and 7.68% in [10].

Turning to `O=C1Nc2ccccc2/C1=C/Nc1ccc2[nH]c(=O)[nH]c2c1`, the inhibition in test [1] is -0.67%; in test [2], -0.03%; in test [3], -2.68%; in test [4] it was 3.81%; in test [5] it was 13.9%; in [6], 12.9%. Further, the inhibition in test [7] amounted to 10.2%; in [8], 7.85%; in test [9] it was 11.6%; in test [10], 8.71%.

`COc1cccc(-n2ncc3c(N/N=C/c4ccc(S(C)(=O)=O)cc4)ncnc32)c1`: the inhibition was 10.4% in test [1]; 2.7% in test [2]; -2.05% in [3]; 23.1% in [4]; 39.1% in [5]; -1.85% in test [6]. The inhibition is -0.62% in test [7], -1.48% in test [8], -0.15% in test [9] and 1.8% in test [10].

On to `CCS(=O)(=O)c1ccc(OC)c(Nc2ncc(-c3cccc(OC)c3)o2)c1`, for which the inhibition in test [1] is 1.37%; in test [2], 0%; in test [3], -2%; in test [4], 5.03%; in [5], 29.3%; in [6], 5.66%. Further, the inhibition in test [7] is -4.47%; in [8], 3.95%; in test [9], 1.16%; in [10], 0.74%.

`Cc1cc(Cl)cc2c1NC(=O)C2=NNc1ccc(S(N)(=O)=O)cc1`: the inhibition in test [1] is -2.79%; in [2] it was -0.11%; in [3], -2.78%; in test [4], 3.02%; in [5], 8.79%; in [6], 1.51%. For the same molecule, the inhibition in [7] was 10.1%; in [8], 8.97%; in test [9] it was 7.33%; in [10], 6.15%.

With `Cc1ccc2c(-c3ccnc(Nc4cccc(C(F)(F)F)c4)n3)c(-c3ccccc3)nn2n1`, the inhibition was -0.04% in test [1]; 0% in [2]; 0% in [3]; 1.2% in test [4]; 3.98% in test [5]; 1.79% in test [6]. For the same molecule, the inhibition worked out at 5.16% in [7], 4.63% in [8], 8.3% in test [9] and 7.46% in test [10].
